Experimental data as given in the supplement of paper PMC6992640.
Structures can show the parent of a compound that is named as a salt. ± gives the standard deviation of the averaged measurements.

Tests used:
Assay in all cases: cell viability (% of vehicle); higher = less cytotoxic
Details in all cases: 10 µM; 72 h
[1] = tested on: HCI01 (cells of a triple-negative basal-like breast cancer xenograft)
[2] = tested on: HCI03 (cells of an ER-positive luminal breast cancer xenograft)
[3] = tested on: HCI09 (cells of a triple-negative luminal androgen receptor type breast cancer xenograft)
[4] = tested on: HCI11 (cells of an ER-positive luminal breast cancer xenograft)
[5] = tested on: HCI13 (cells of an ER-positive luminal breast cancer xenograft)
[6] = tested on: HCI16 (cells of a triple-negative basal-like breast cancer xenograft)
[7] = tested on: UCD52 (cells of a triple-negative basal-like breast cancer xenograft)
[8] = tested on: WHIM2 (cells of a triple-negative basal-like breast cancer xenograft)
[9] = tested on: WHIM30 (cells of a triple-negative basal-like breast cancer xenograft)
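Note: PDX cells carrying CMV promoter-driven luciferase, viability read as total photon flux per second by IVIS imaging following D-luciferin, vehicle control 0.1% DMSO.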

Structure (SMILES) | cell viability [1] | cell viability [2] | cell viability [3] | cell viability [4] | cell viability [5] | cell viability [6] | cell viability [7] | cell viability [8] | cell viability [9]
C=C1c2cccc(O)c2C(O)=C2C(=O)C3(O)C(O)=C(C(N)=O)C(=O)C(N(C)C)C3C(O)C12.Cl (stereo unspecified) [Methacycline HCl] | 114 ± 4.2 | 128 | 104 ± 5.9 | 81.8 | 140 ± 12 | 158 | 111 ± 5.5 | 94.3 ± 2 | 121 ± 2.4
CCOC(=O)C(CCc1ccccc1)NC(C)C(=O)N1C(=O)N(C)CC1C(=O)O.Cl (stereo unspecified) [Imidapril HCl] | 105 ± 8.3 | 113 | 99.8 ± 7.1 | 102 | 126 ± 1.4 | 94.2 | 78 ± 3.8 | 105 ± 3.3 | 104 ± 10
CN(C)CCc1c[nH]c2ccc(CC3COC(=O)N3)cc12 (stereo unspecified) [Zolmitriptan] | 86.8 ± 19 | 134 | 107 ± 11 | 96 | 119 ± 21 | 107 | 94.8 ± 8.3 | 86.6 ± 2.1 | 131 ± 11
COC(=O)C1=COC(O)C2C(CO)=CCC12 (stereo unspecified) [Genipin] | 168 ± 20 | 138 | 95.3 ± 6 | 98.6 | 119 ± 2.7 | 198 | 110 ± 5.3 | 124 ± 11 | 155 ± 9.6
CCOC(=O)CC(=O)N1CCSC1COc1ccccc1OC (stereo unspecified) [Moguisteine] | 68.2 ± 37 | 114 | 102 ± 8.2 | 89.5 | 115 ± 9 | 127 | 83.2 ± 4.3 | 88.7 ± 22 | 131 ± 4.4
CC/C(=C(\c1ccccc1)c1ccc(OCCN(C)C)cc1)c1ccccc1 [Tamoxifen] | 39.1 ± 8.5 | 139 | 58.5 ± 44 | 120 | 82.5 ± 42 | 88.8 | 74.5 ± 15 | 70.4 ± 0.76 | 123 ± 9.1
NCC1OC(OC2C(CO)OC(OC3C(O)C(N)CC(N)C3OC3OC(CO)C(O)C(O)C3N)C2O)C(N)C(O)C1O.O=S(=O)(O)O (stereo unspecified) [Paromomycin Sulfate] | 125 ± 32 | 133 | 88.3 ± 10 | 95 | 86.8 ± 14 | 129 | 91.82 ± 0.62 | 131 ± 48 | 111 ± 8
CN(C)CCc1c[nH]c2ccc(Cn3cncn3)cc12.O=C(O)c1ccccc1 [Rizatriptan Benzoate] | 108 ± 11 | 118 | 137 ± 72 | 121 | 110 ± 21 | 106 | 102 ± 9.9 | 86.3 ± 21 | 124 ± 6.5
CNS(=O)(=O)Cc1ccc2[nH]cc(CCN(C)C)c2c1 [Sumatriptan] | 92.7 ± 1.9 | 119 | 84 ± 7.2 | 90.7 | 126 ± 3.5 | 110 | 98 ± 7.2 | 95.6 ± 19 | 110 ± 19
CCCCC1=NC2(CCCC2)C(=O)N1Cc1ccc(-c2ccccc2-c2nn[nH]n2)cc1 [Irbesartan] | 86.3 ± 2 | 105 | 94.6 ± 3.9 | 91.8 | 114 ± 2.4 | 107 | 103 ± 5.5 | 105 ± 4.9 | 82.7 ± 24
O=S(=O)([O-])Oc1ccc(C(c2ccc(OS(=O)(=O)[O-])cc2)c2ccccn2)cc1.[Na+].[Na+] [Sodium Picosulfate] | 103 ± 33 | 119 | 102 ± 6 | 86.7 | 116 ± 6.3 | 117 | 90.71 ± 0.14 | 91.2 ± 20 | 101 ± 5.3
CCOC(=O)C(CCc1ccccc1)NC(C)C(=O)N1C(C(=O)O)CC2CCCC21 (stereo unspecified) [Ramipril] | 77.7 ± 49 | 129 | 86.7 ± 4.7 | 91.6 | 115 ± 14 | 106 | 87.6 ± 5.9 | 90.8 ± 9.4 | 99.772 ± 0.035
COc1cc(Nc2nc3ccccc3nc2NS(=O)(=O)c2ccc(NC(=O)c3ccc(C)c(OC)c3)cc2)cc(OC)c1 | 86.4 ± 4.2 | 102 | 49.675 ± 0.011 | 86.9 | 66.9 ± 17 | 94.9 | 84.5 ± 8.2 | 54.3 ± 12 | 88.5 ± 24
Cc1cncc(CN2CCC(=C3c4ccc(Cl)cc4CCc4cccnc43)CC2)c1.O=C(O)C=CC(=O)O [Rupatadine Fumarate] | 89.8 ± 4.1 | 87.7 | 42 ± 3 | 70.2 | 58.2 ± 9.9 | 109 | 63.1 ± 3.4 | 78 ± 7.6 | 81.2 ± 3.8
CC(=O)NCC1CN(c2ccc(N3CCOCC3)c(F)c2)C(=O)O1 (stereo unspecified) [Linezolid] | 99.5 ± 2.9 | 108 | 93.8 ± 5.2 | 103 | 98.1 ± 3 | 110 | 81 ± 12 | 80.7 ± 1.3 | 137 ± 14
COC(=O)C=CC(=O)OC [Dimethyl Fumarate] | 126 ± 22 | 129 | 104 ± 5.7 | 95.4 | 70.4 ± 15 | 113 | 94.6 ± 3.6 | 134 ± 30 | 128 ± 18
CC1OC(n2cc(F)c(=O)[nH]c2=O)C(O)C1O (stereo unspecified) [Doxifluridine] | 67.1 ± 35 | 152 | 89.8 ± 12 | 110 | 104 ± 7.4 | 148 | 93 ± 19 | 102 ± 19 | 175.4 ± 0.91
N[C@@H](CCC(=O)N[C@@H](CS)C(=O)NCC(=O)O)C(=O)O [L-Glutathione Reduced] | 103 ± 5.7 | 115 | 107 ± 4 | 85.3 | 104 ± 6.7 | 113 | 99.8 ± 5.5 | 98.6 ± 5 | 131 ± 2.4
NC(CO)(CO)CO [Trometamol] | 86.3 ± 6.3 | 114 | 94.9 ± 21 | 91.5 | 58.4 ± 13 | 104 | 86 ± 7 | 99.2 ± 16 | 113 ± 12
COc1ccccc1OCC(O)CN1CCN(CC(=O)Nc2c(C)cccc2C)CC1.Cl.Cl (stereo unspecified) [Ranolazine 2HCl] | 95.6 ± 9.7 | 124 | 102 ± 7.6 | 109 | 105 ± 6 | 138 | 85.7 ± 14 | 114 ± 1.7 | 158 ± 20

Structure (SMILES) | cell viability [1] | cell viability [2] | cell viability [3] | cell viability [4] | cell viability [5] | cell viability [6] | cell viability [7] | cell viability [8] | cell viability [9]
Cc1noc(NS(=O)(=O)c2ccc(N)cc2)c1C [Sulfisoxazole] | 89.3 ± 28 | 121 | 94.4 ± 8.1 | 86.9 | 107 ± 2.8 | 112 | 99.8 ± 3.5 | 84.1 ± 8.8 | 117 ± 1.3
COc1ccc(CNc2nc(N3CCCC3CO)ncc2C(=O)NCc2ncccn2)cc1Cl (stereo unspecified) [Avanafil] | 155 ± 7.5 | 117 | 102 ± 23 | 143 | 123 ± 11 | 121 | 104 ± 15 | 130 ± 2.6 | 135 ± 7.5
Cl.c1ccc2c(CC3=NCCN3)cccc2c1 [Naphazoline HCl] | 121 ± 18 | 105 | 104 ± 20 | 101 | 88.7 ± 14 | 93.3 | 81.6 ± 9.3 | 92.3 ± 26 | 122 ± 21
CC12CCC3=C4CCC(=O)C=C4CCC3C1CCC2(O)CC#N (stereo unspecified) [Dienogest] | 178 ± 40 | 124 | 94.3 ± 2.7 | 82.2 | 170 ± 3.3 | 164 | 92.3 ± 3.2 | 105 ± 6.8 | 139 ± 9
CC(C)C1CCC(C(=O)NC(Cc2ccccc2)C(=O)O)CC1 (stereo unspecified) [Nateglinide] | 84.1 ± 62 | 131 | 76.3 ± 6.6 | 87.4 | 112 ± 18 | 110 | 94 ± 4.4 | 117 ± 19 | 122 ± 17
CN1CCCC(n2nc(Cc3ccc(Cl)cc3)c3ccccc3c2=O)CC1.Cl (stereo unspecified) [Azelastine HCl] | 142 ± 46 | 106 | 101 ± 1.3 | 69.2 | 113 ± 22 | 116 | 57.6 ± 17 | 78.7 ± 8.4 | 94.9 ± 6.3
CCCCCOC(=O)Nc1nc(=O)n(C2OC(C)C(O)C2O)cc1F (stereo unspecified) [Capecitabine] | 142 ± 26 | 114 | 139 ± 24 | 124 | 165 ± 25 | 120 | 112 ± 4 | 108 ± 6.9 | 162 ± 33
Nc1ccc(O)c(C(=O)O)c1 [Mesalamine] | 110 ± 2.2 | 125 | 116 ± 8.1 | 103 | 130 ± 15 | 125 | 105 ± 2.3 | 92 ± 2.1 | 155 ± 27
CCCc1nn(C)c2c(=O)nc(-c3cc(S(=O)(=O)N4CCN(C)CC4)ccc3OCC)[nH]c12.O=C(O)CC(O)(CC(=O)O)C(=O)O [Sildenafil Citrate] | 116 ± 2.8 | 144 | 96 ± 15 | 118 | 130 ± 23 | 94.4 | 88.2 ± 4 | 83.8 ± 4.8 | 53.9 ± 10
NCCC(O)C(=O)NC1CC(N)C(OC2OC(CN)C(O)C(O)C2O)C(O)C1OC1OC(CO)C(O)C(N)C1O (stereo unspecified) [Amikacin] | 93.2 ± 16 | 144 | 105 ± 22 | 95.3 | 106 ± 16 | 114 | 103 ± 11 | 86.1 ± 8.6 | 117 ± 2.6
CC(=O)O.NC(N)=NN=Cc1c(Cl)cccc1Cl [Guanabenz Acetate] | 134 ± 24 | 122 | 83.5 ± 5.4 | 108 | 101 ± 12 | 158 | 76.9 ± 2.8 | 109 ± 16 | 110 ± 20
Nc1cccc2c1C(=O)N(C1CCC(=O)NC1=O)C2=O (stereo unspecified) [Pomalidomide (CC-4047)] | 122 ± 2 | 126 | 87.9 ± 2.9 | 108 | 91.9 ± 8.8 | 103 | 104 ± 3.8 | 73.9 ± 5.1 | 133.9 ± 0.79
CC(O)C1C(=O)N2C(C(=O)O)=C(SC3CNC(C(=O)N(C)C)C3)C(C)C12 (stereo unspecified) [Meropenem] | 103 ± 7 | 106 | 87.1 ± 6.1 | 95.1 | 98.6 ± 2.3 | 103 | 73.2 ± 6.8 | 83.4 ± 4.6 | 112 ± 5.1
CC(C)(C)c1cc(NC(=O)Nc2ccc(-c3cn4c(n3)sc3cc(OCCN5CCOCC5)ccc34)cc2)no1 [Quizartinib (AC220)] | 168 ± 27 | 112 | 81.5 ± 1.3 | 111 | 94 ± 17 | 127 | 146 ± 29 | 74.2 ± 3.8 | 193 ± 34
NCCCC(O)(P(=O)([O-])O)P(=O)(O)O.[Na+] [Alendronate sodium] | 102 ± 7.7 | 111 | 95.1 ± 18 | 97.3 | 97.6 ± 3.9 | 97.1 | 79 ± 5.8 | 93.7 ± 13 | 116 ± 8.4
CC(C)OC(=O)C(C)(C)Oc1ccc(C(=O)c2ccc(Cl)cc2)cc1 [Fenofibrate] | 108 ± 18 | 106 | 93.6 ± 4.2 | 92.1 | 87.5 ± 35 | 135 | 89.1 ± 14 | 109 ± 1.6 | 137 ± 9.3
CCCCCCCCCCCCCCCC(=O)OCC=C(C)C=CC=C(C)C=CC1=C(C)CCCC1(C)C [Retinyl (Vitamin A) Palmitate] | 102 ± 22 | 100 | 88.4 ± 3.2 | 88.1 | 79 ± 17 | 104 | 94.3 ± 4.9 | 112 ± 27 | 125 ± 13
Cl.c1ccc(CC2=NCCN2)cc1 [Tolazoline HCl] | 94.2 ± 1.9 | 100 | 92 ± 13 | 91.4 | 118 ± 8.5 | 115 | 92.7 ± 2.9 | 105 ± 5.3 | 87.3 ± 5
C[C@H](C(=O)O)c1ccc(-c2ccccc2)c(F)c1 [(S)-Flurbiprofen] | 109 ± 15 | 138 | 98.3 ± 21 | 78.6 | 98.7 ± 1.3 | 107 | 103 ± 2.4 | 103 ± 13 | 106 ± 5.7
